Experiment [1] in a line: A CellTox Green Cytotoxicity Assay to monitor cytotoxicity in HepG2 cells - 8 hour (AID 1224890). Further: nearly all actives have a fitted effect of over 45% in size. The essentials:
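HepG2 cells were seeded together with the CellTox Green dye at 600 cells/well, left 5 h at 37 C/5% CO2, then given compounds in DMSO. Fluorescence from dye bound to dead-cell DNA was read repeatedly over 40 h of treatment at 37 C.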

A short description of experiment [2]: qHTS assay to identify small molecule antagonists of the estrogen receptor alpha (ER-alpha) signaling pathway using the BG1 cell line in the presence of 0.1 nM 17-beta-estradiol - cell viability counter screen (AID 1259241). Further: nearly all actives have a fitted effect of over 40% in size. Further: potency means the concentration at half of the fitted maximal effect. The essentials:
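CellTiter-Fluor read (30 min, 37C) on ER-alpha/ERE-luc VM7Luc4E2 cells; 22 hr compound treatment; agonist 0.1 nM E2 final; same-well multiplex.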
(In general: In qHTS, concentration-response curves come from the screen itself.)

Experiment [3] is described as follows: qHTS assay to identify small molecule antagonists of the androgen receptor (AR) signaling pathway using the MDA cell line in the presence of 0.5 nM R1881 - cell viability counter screen (AID 1259242). Further: nearly all actives have a fitted effect of over 45% in size. The essentials: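 MDA-kb2 cells (human breast carcinoma, stably carrying MMTV-luciferase reporter) were exposed to compounds with 0.5 nM R1881 (final) for 16 hr at 37C, 0% CO2; viability then read as live-cell protease fluorescence (CellTiter-Fluor, 30 min) in the same wells.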

The target in experiment [4] is Estrogen receptor (Homo sapiens) (UniProt P03372). The experiment is described as follows: qHTS assay to identify small molecule antagonists of the estrogen receptor alpha (ER-alpha) signaling pathway using the BG1 cell line in the presence of 0.1 nM 17-beta-estradiol (AID 1259244). Further: nearly all actives have a fitted effect of over 50% in size. Further: potency means the concentration at half of the fitted maximal effect. The essentials: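 VM7Luc4E2 cells (endogenous full-length ER-alpha, stable 4xERE-luciferase) were grown 5 days in phenol red-free medium with charcoal-stripped FBS, then exposed 22 h at 37C to compounds plus 0.1 nM (final) 17beta-estradiol; ONE-Glo luminescence read-out.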

The nature of experiment [5]: qHTS assay to identify small molecule phospholipidosis (PLD) inducers (AID 1259344; active means well fitted curve in the direction sought with a large enough effect; an effect the other way counts as inactive or inconclusive). The essentials:
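HepG2 cells on collagen I, attached 4 h at 37 C, were co-treated with compound and LipidTOX Red dye for 24 h at 37 C, then fixed with paraformaldehyde plus Hoechst 33342 and imaged by high-content microscopy for phospholipid accumulation.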

A short description of experiment [6]: qHTS assay to identify small molecule HDAC inhibitors (AID 1259364). Further: top concentration of the series differs between compounds; nearly all actives have a fitted effect of over 45% in size. An outline of the steps:
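Wild-type HCT-116 cells were plated overnight, exposed to compounds for 2 h at 37 °C, then given HDAC-Glo class I/II luminogenic reagent for 30 min at room temperature before luminescence was read.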

Experiment [7] is described as follows: qHTS assay to identify small molecule agonists of the sonic hedgehog signaling (Shh) pathway - cell viability counter screen (AID 1259366). Further: nearly all actives have a fitted effect of over 50% in size. Further: potency means the concentration at half of the fitted maximal effect. The essentials: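 Fluorescence from CellTiter-Fluor reports live cells in this counter screen. NIH/3T3-derived Gli1-Luc reporter cells receive test compounds for 24hr at 37C; reagent goes in at 23hr.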
Experiment [8] is described as follows: qHTS assay to identify small molecule antagonists of the sonic hedgehog signaling (Shh) pathway - cell viability counter screen (AID 1259367). Further: nearly all actives have a fitted effect of over 55% in size. Further: potency means the concentration at half of the fitted maximal effect. An outline of the steps:
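NIH/3T3-derived Gli1-Luc reporter cells (2,000 per well) rested 4 hr at 37 C, then received DMSO compounds plus conditioned medium. After 23 hr of treatment, CellTiter-Fluor was added for 1 hr at 37C and fluorescence read.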

Experiment [9] in a line: qHTS assay to identify small molecule agonists of the sonic hedgehog signaling (Shh) pathway (AID 1259368; calls by dose curve; further: series mostly up to about 92 µM; nearly all actives have a fitted effect of over 15% in size). An outline of the steps:
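NIH/3T3-derived 3T3Gli1-Luc cells carrying a stably integrated Gli1 response element–firefly luciferase reporter were plated, left 4 hr at 37 C, then given compounds in DMSO for 24 hr. Luminescence was read 30 min after adding luciferase reagent.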

The nature of experiment [10]: qHTS assay to identify small molecule antagonists of the sonic hedgehog signaling (Shh) pathway (AID 1259369; calls by dose curve; further: nearly all actives have a fitted effect of over 45% in size; further: potency means the concentration at half of the fitted maximal effect). The essentials: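 NIH/3T3-derived 3T3Gli1-Luc cells with stably integrated Gli1-Luc reporter were preincubated 4hr at 37 C, then given compounds in DMSO plus Shh conditioned medium and incubated 24hr. Firefly luciferase luminescence read after 30min reagent at room temperature.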

The target of experiment [11] is Estrogen receptor beta (Homo sapiens) (UniProt Q92731). The experiment is described as follows: qHTS assay to identify small molecule agonists of the estrogen receptor beta (ER-beta) signaling pathway (AID 1259377; active means well fitted activation curve with a large enough effect in the signal ratio in the repeat runs, not every such curve was filed as active; the % refers to the signal ratio). An outline of the steps: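 Screening used GripTite ER-beta-UAS-bla cells held in 2% charcoal-stripped FBS medium. After overnight (16 hr) compound incubation at 37C, beta-lactamase activity was detected with a FRET substrate by fluorescence.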

Experiment [12] has the same target. The experiment is described as follows: qHTS assay to identify small molecule antagonists of the estrogen receptor beta (ER-beta) signaling pathway (AID 1259378; active means well fitted inhibition curve with a large enough effect in the signal ratio in the repeat runs, not every such curve was filed as active; the % refers to the signal ratio). The essentials: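 ER-beta-UAS-bla HEK293T (GripTite) cells in 2% charcoal-stripped FBS medium were preincubated 6 hr at 37C, dosed with compound, then stimulated with 1 nM E2 (final) for 16 hr; beta-lactamase reporter read by B/G FRET fluorescence after 2 hr substrate loading.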

A short description of experiment [13]: qHTS assay to identify small molecule agonists of the androgen receptor (AR) signaling pathway in the presence of an antagonist - cell viability counter screen (AID 1259379). Further: nearly all actives have a fitted effect of over 25% in size. Further: potency means the concentration at half of the fitted maximal effect. The essentials:
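MDA-kb2 human breast carcinoma cells (stable MMTV-luciferase, AR/GR responsive) were seeded 3,000 cells/well, pre-incubated 5 hr at 37C without CO2, then given 3.0uM nilutamide and compounds at 15 concentrations for 16 hr. Viability was read by CellTiter-Fluor fluorescence.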

The nature of experiment [14]: qHTS assay to identify small molecule agonists of the estrogen receptor beta (ER-beta) signaling pathway - cell viability counter screen (AID 1259380). Further: nearly all actives have a fitted effect of over 30% in size. Further: potency means the concentration at half of the fitted maximal effect. An outline of the steps:
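ER-beta-UAS-bla HEK293T cells in medium with 2% charcoal-stripped FBS were preincubated 6 hr at 37C, dosed with compound in DMSO for 16 hr, then after the bla read, CellTiter-Glo was added for 30 min at room temperature; luminescence recorded.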

Experiment [15] is described as follows: qHTS assay to identify small molecule antagonists of the estrogen receptor beta (ER-beta) signaling pathway - cell viability counter screen (AID 1259382). Further: series mostly up to about 92 µM; nearly all actives have a fitted effect of over 55% in size. An outline of the steps: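 ER-beta-UAS-bla HEK293T cells (2,000/well, 2% charcoal-stripped FBS) were pre-incubated 6 hr at 37C, then given compound plus 1nM final 17-beta-estradiol for 16 hr. Viability was read in the same wells by CellTiter-Glo luminescence after 30 min at room temperature.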

In experiment [16] the target is Estrogen receptor (Homo sapiens) (UniProt P03372). The experiment is described as follows: qHTS assay to identify small molecule agonists of the estrogen receptor alpha (ER-alpha) signaling pathway in the presence of an antagonist (AID 1259383; calls by dose curve; further: top concentration of the series differs between compounds; nearly all actives have a fitted effect of over 15% in size). The essentials:
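VM7Luc4E2 cells (endogenous full-length ER-alpha, 4×ERE-luciferase) were precultured 5 days in phenol red-free medium with 10% charcoal-stripped FBS, given 10.0nM ICI-182,780 (final), then treated with compounds at 15 concentrations for 22hr at 37C; luminescence read with ONE-Glo.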

Experiment [17] deals with Androgen receptor (Homo sapiens) (UniProt P10275). The experiment is described as follows: qHTS assay to identify small molecule antagonists of the androgen receptor (AR) signaling pathway using the MDA cell line in the presence of 0.5 nM R1881 (AID 1259243). Further: nearly all actives have a fitted effect of over 50% in size. The essentials: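 MDA-kb2 human breast carcinoma cells carrying an MMTV-luciferase reporter (AR- and GR-responsive) were plated, rested 5 hr at 37C, dosed with compounds, then stimulated with 0.5 nM R1881 (final) for 16 hr; luminescence was read after ONE-Glo.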

Experiment [18] in a line: qHTS assay to identify small molecule HDAC inhibitors - cell viability counter screen (AID 1259365). Further: series mostly up to about 92 µM; nearly all actives have a fitted effect of over 50% in size. An outline of the steps: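 To flag cytotoxic hits, 1,500 wild-type HCT-116 cells per well, plated the day before, receive test compounds for 2hr at 37 C before CellTiter-Glo reagent and a luminescence read.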
The nature of experiment [19]: qHTS assay to identify small molecule agonists or antagonists of the thyroid stimulating hormone receptor (TSHR) signaling pathway - wild type cell line counter screen (AID 1259384; calls by dose curve). An outline of the steps: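 Wild-type HEK293 cells were plated 18 h at 37 C/5% CO2, pin-dosed with compound plus Ro20-1724 medium, held 30 min at room temperature, then given cAMP-d2 and anti-cAMP-cryptate; fluorescence was read after 1 h. Fifteen concentrations, triplicate.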

In experiment [20] the target is Thyrotropin receptor (Homo sapiens) (UniProt P16473). The experiment is described as follows: qHTS assay to identify small molecule antagonists of the thyroid stimulating hormone receptor (TSHR) signaling pathway (AID 1259385; calls by dose curve; further: nearly all actives have a fitted effect of over 20% in size). The essentials: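 TSHR-HEK293 cells were plated and held 18 h at 37C/5% CO2, then given compound plus Ro20-1724 and stimulated with TSH at 1.5 ng/mL final. After 30 min at room temperature, cAMP was detected with cAMP-d2/anti-cAMP-cryptate (1 h) by fluorescence.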

Where “and” joins values, the source holds several entries; their conditions need not be identical. Equal entries are not always repeated. Results filed as inconclusive are left out. The source holds several records for some structures; these can differ, active in one and inactive in another. Calls of active or inactive are those of the source. Unless noted, the call rests on the fitted dose curve; in most records, active means well fitted curve in the direction sought with a large enough effect in the repeat runs; inconclusive means weak or mixed curves; inactive means no such curve, though single readings can be large; an effect the other way counts as inactive or inconclusive.

Sequence of Estrogen receptor beta (Homo sapiens) (Q92731 whole entry, looked up): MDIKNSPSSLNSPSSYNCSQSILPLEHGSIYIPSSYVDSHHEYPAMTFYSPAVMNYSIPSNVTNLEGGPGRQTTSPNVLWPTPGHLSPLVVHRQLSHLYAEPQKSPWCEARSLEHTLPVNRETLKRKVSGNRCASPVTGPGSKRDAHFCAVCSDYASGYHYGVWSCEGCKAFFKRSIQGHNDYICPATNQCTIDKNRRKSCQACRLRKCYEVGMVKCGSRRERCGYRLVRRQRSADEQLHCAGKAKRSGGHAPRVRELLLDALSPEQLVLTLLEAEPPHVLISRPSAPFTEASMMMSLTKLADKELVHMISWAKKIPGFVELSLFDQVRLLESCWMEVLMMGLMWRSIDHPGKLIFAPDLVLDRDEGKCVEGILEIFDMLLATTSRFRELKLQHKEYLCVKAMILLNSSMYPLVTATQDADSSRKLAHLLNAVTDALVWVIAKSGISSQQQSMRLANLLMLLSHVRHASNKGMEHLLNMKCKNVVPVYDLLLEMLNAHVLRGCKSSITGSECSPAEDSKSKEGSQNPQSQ
Sequence of Thyrotropin receptor (Homo sapiens) (P16473 whole entry, looked up): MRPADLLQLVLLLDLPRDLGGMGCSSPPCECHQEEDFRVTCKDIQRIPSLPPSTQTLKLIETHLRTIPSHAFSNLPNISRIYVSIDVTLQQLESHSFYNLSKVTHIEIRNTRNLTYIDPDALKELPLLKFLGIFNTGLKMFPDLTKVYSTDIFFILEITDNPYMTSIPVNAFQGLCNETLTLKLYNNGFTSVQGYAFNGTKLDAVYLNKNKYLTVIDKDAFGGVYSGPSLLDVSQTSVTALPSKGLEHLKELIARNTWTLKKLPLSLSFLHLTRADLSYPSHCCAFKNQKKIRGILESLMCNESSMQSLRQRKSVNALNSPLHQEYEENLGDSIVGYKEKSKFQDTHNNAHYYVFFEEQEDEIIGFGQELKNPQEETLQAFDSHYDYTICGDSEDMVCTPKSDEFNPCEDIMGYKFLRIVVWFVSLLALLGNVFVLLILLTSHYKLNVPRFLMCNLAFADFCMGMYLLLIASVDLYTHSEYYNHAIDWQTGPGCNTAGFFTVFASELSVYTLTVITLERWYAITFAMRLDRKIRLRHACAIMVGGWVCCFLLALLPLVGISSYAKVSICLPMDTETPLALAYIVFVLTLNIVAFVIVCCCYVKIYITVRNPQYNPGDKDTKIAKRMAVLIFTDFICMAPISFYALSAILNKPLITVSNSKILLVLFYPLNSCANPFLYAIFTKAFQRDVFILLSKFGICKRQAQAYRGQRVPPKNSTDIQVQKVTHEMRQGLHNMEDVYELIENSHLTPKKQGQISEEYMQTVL
Sequence of Androgen receptor (Homo sapiens) (P10275 whole entry, looked up): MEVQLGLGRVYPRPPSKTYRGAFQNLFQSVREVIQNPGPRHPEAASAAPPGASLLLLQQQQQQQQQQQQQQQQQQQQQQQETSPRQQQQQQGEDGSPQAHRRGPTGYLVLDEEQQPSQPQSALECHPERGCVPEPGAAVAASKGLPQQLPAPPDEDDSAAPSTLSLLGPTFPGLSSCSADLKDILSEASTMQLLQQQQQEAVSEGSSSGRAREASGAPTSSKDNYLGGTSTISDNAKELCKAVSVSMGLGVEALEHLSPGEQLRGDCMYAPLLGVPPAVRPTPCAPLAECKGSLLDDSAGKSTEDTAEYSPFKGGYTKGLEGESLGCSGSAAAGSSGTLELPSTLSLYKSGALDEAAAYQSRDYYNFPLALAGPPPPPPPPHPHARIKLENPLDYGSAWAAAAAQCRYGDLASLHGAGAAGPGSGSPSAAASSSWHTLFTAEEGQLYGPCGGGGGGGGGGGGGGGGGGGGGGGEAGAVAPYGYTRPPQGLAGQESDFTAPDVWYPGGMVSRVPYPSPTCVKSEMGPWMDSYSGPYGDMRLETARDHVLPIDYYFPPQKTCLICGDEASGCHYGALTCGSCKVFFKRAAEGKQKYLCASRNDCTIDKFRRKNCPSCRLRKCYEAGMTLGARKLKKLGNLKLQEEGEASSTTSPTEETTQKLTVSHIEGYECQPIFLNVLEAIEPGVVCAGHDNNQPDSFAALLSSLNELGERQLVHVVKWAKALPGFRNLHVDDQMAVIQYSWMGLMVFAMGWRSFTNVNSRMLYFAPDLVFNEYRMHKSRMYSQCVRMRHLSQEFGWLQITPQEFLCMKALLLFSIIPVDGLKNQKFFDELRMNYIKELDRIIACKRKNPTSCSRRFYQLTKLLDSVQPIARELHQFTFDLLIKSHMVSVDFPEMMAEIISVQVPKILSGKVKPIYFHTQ
Sequence of Estrogen receptor (Homo sapiens) (P03372 whole entry, looked up): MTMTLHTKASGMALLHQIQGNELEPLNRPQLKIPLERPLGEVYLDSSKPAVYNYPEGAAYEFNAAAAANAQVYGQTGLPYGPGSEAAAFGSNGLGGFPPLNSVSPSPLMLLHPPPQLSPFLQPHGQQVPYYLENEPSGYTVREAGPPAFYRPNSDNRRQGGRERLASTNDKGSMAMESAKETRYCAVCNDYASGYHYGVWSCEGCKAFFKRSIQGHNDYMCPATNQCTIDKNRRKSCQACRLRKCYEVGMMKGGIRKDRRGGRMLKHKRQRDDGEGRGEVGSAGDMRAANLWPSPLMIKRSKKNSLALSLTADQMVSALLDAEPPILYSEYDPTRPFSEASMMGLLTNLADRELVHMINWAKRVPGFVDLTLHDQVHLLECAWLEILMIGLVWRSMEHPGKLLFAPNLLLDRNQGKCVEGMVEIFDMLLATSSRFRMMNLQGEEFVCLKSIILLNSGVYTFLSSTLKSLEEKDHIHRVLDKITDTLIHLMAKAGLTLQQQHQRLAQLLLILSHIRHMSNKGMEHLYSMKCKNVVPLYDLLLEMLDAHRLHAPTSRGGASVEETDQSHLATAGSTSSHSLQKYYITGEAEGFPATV

As to `NCCc1ccc(O)c(O)c1`, the Potency result in [1], in [3], in [6], in [11], in experiment [12] and in experiment [14] was “inactive” each time. Further, the Potency entry in [15] and in [16] was “inactive” each time. Moreover, the Potency in [2] was 34.5 µM (active); in experiment [4], 2.44 µM (active); in experiment [7], 24.4 µM (active) and inactive; in experiment [8] it was 30.7 µM (active) and inactive; in experiment [10], 0.866 µM (active); in [13] it was 54.6 µM (active) and inactive. The compound was classed as inactive in experiment [5] and in [9].
Regarding `CCCCCCCCCC(=O)O`, the Potency entry in experiment [1], in experiment [2], in [3], in experiment [6], in [7] and in experiment [8] was “inactive” in each case. For the same compound, the Potency result in experiment [10], in experiment [13], in experiment [14] and in experiment [15] was “inactive” throughout. For the same compound, the result in experiment [17], in experiment [5], in experiment [18], in experiment [9], in [19] and in experiment [20] was inactive.
On to `Cc1cc(=O)[nH]c(C(C)C)n1`, for which the Potency result in experiment [1], in [2], in [3], in [4], in experiment [6] and in experiment [7] was “inactive” throughout. The Potency result in experiment [8], in [10], in experiment [12], in experiment [13], in experiment [14] and in [15] was “inactive” each time. Further, the Potency entry in [16] was “inactive”. Besides, the result in [17], in experiment [18], in experiment [9], in experiment [19] and in [20] was inactive.
Take `O=S(=O)(O)CCS`: the Potency result in experiment [1], in [2], in experiment [3], in [4], in experiment [6] and in experiment [7] was “inactive” throughout. Also, the Potency result in experiment [8], in [10], in experiment [11], in experiment [12], in experiment [14] and in experiment [15] was “inactive” throughout. The Potency result in experiment [16] is “inactive”. The call in experiment [5], in experiment [9], in experiment [19] and in experiment [20] was inactive.
As for `C=C(C)C(=O)OCCCCCCCCCCCC`, the Potency entry in experiment [1], in experiment [2], in experiment [3], in experiment [4], in experiment [6] and in experiment [7] was “inactive” in each case. Besides, the Potency result in [8], in experiment [10], in [11], in experiment [12], in experiment [13] and in experiment [14] was “inactive” each time. The Potency entry in experiment [15] and in experiment [16] was “inactive” in each case. In addition, the compound was classed as inactive in [18], in [9], in experiment [19] and in experiment [20].
As for `O=C1CCCCC1`, the Potency result in experiment [1], in experiment [2], in experiment [3], in experiment [4], in experiment [6] and in experiment [7] was “inactive” each time. Further, the Potency entry in experiment [8], in experiment [10], in experiment [11], in experiment [12], in experiment [13] and in experiment [14] was “inactive” each time. Moreover, the Potency entry in experiment [15] and in [16] was “inactive” each time. Further, the result in [17] and in experiment [9] was inactive.
With `NS(=O)(=O)c1cc2c(cc1Cl)NC=NS2(=O)=O`, the Potency entry in experiment [1], in experiment [2], in [3], in [4], in [6] and in experiment [7] was “inactive” throughout. In addition, the Potency entry in experiment [8], in experiment [10], in experiment [11], in [12], in experiment [14] and in experiment [15] was “inactive” each time. In [16], the Potency result is “inactive”. The compound was called inactive in experiment [5], in experiment [18], in [9], in [19] and in experiment [20].
In the case of `S=c1nc[nH]c2nc[nH]c12`, the Potency entry in experiment [1], in experiment [2], in experiment [3], in experiment [4], in [6] and in [7] was “inactive” each time. Besides, the Potency result in [8], in experiment [10], in experiment [11] and in experiment [16] was “inactive” in each case. Besides, the outcome in experiment [5], in experiment [18], in [9], in experiment [19] and in experiment [20] was inactive. In experiment [14], the Potency is 7.51 µM (active) and 3.35 µM (active).

The values above are taken from PubChem BioAssay (Tox21).
